D3 ag – activates the human D3 dopamine receptor; AID 652048; max activation, %; D3R DiscoveRx beta-arrestin cells, luminescence, 90 min; actives 0.58% (n = 410,000); in the data active means max activation above about 30%; further: 0% is about no effect
Target sequence (P35462 whole entry, looked up): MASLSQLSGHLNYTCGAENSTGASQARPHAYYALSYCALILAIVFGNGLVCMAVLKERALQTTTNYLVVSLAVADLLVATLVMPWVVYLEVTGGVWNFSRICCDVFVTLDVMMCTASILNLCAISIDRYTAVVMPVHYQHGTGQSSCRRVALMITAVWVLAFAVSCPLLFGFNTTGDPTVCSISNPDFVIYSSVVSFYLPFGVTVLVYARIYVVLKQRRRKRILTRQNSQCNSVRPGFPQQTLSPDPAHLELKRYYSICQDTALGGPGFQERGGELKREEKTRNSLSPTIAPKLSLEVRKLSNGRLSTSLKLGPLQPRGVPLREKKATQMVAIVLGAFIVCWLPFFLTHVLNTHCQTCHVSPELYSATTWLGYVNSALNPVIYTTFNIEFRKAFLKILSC
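Agonist-mode cell screen: cells plated at 1500/well and incubated overnight at 37 °C, then exposed to library compounds for 90 min at 37 °C. Detection reagent was added for 30–60 min at room temperature, and luminescence was read.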
ClpP mod – qHTS Assay for Activators of ClpP. purified B. subtilis ClpP, FRET peptide cleavage, 20 min. AID 651965, 2013. actives 1.9% (n = 340,000). Potency, µM (top dose mostly 57.5 µM), for the others: at the highest dose activity change, negative = active; active means well fitted falling curve with a large enough effect; inconclusive means small, poorly fitted or top-dose-only effect; inactive means no such curve, though single readings can be large or run the other way; further: potency means the concentration at half of the fitted maximal effect; the source files actives as falling curves though it sought activators and does not explain the sign; nearly all actives have a fitted effect of over 65% in size
Target sequence (P80244 whole entry, looked up): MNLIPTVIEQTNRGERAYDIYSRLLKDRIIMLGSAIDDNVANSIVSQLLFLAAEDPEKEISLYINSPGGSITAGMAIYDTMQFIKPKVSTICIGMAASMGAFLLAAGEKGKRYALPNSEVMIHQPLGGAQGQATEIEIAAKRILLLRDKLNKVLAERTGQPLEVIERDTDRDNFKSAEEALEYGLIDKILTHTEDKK
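Purified B. subtilis ClpP, 10 microg/mL final in Tris/HCl pH8 with KCl, BSA, glycerol and Tween-20, cleaved an Abz/nitrotyrosine-quenched decapeptide. Fluorescence (ex 320, em 430) was read at 0 and 20 min at room temperature. Delta was normalized to 5.8 microM ADEP and DMSO/no-enzyme controls.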
D3 antag – blocks the human D3 dopamine receptor. AID 652054. max response, negative = inhibition, %. actives 2.5% (n = 360,000). D3R cells, DiscoveRx beta-arrestin luminescence, antagonist mode; hits give low values. P35462; in the data active means max response below about -50%; inconclusive means no clear call, values can overlap the other calls; further: on the % scale 0 is the no-effect control and ±100 the full control effect
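Cells plated overnight at 1500 cells/well, then exposed to library compounds with dopamine controls for 90 minutes at 37 degrees C. DiscoveRx reagent added for 30–60 minutes at room temperature; luminescence read, quantitative HTS format.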
DT40 TDP1 CPT – growth inhibition of DT40 Tdp1-/-;hTDP1 cells with camptothecin (screen for TDP1 inhibitors); chicken DT40 Tdp1-/-;hTDP1 cells + 20 nM CPT, ATP luminescence, 48 h; Potency, µM (series often up to 46.2 µM), for inactives: top-dose activity change, negative = growth inhibition, hits mostly inhibitors; actives 12% (n = 420,000); further: potency means the concentration at half of the fitted maximal effect; on the % scale 0 is the no-effect control and ±100 the full control effect; nearly all actives have a fitted effect of over 55% in size
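Chicken DT40 Tdp1-/- cells stably complemented with human TDP1 were seeded at 400 cells/well in medium containing 20 nM camptothecin, exposed to pin-transferred compounds, and grown at 37 °C for at least 48 hr. Viability was read as ATP luminescence.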
TDP1 cell noCPT – qHTS for Inhibitors of human tyrosyl-DNA phosphodiesterase 1 (TDP1): qHTS in cells in absence of CPT; DT40 Tdp1-/- hTDP1 cells, no CPT, ATP luminescence, 48 h; actives 15% (n = 420,000); AID 686978, 2013; Potency, µM (doses to about 46.2 µM), for inactives: at the top dose activity change, negative = growth inhibition, most hits filed as inhibitors; further: potency means the concentration at half of the fitted maximal effect; on the % scale 0 is the no-effect control and ±100 the full control effect; nearly all actives have a fitted effect of over 55% in size
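Luminescent ATP content (CellTiter-Glo) served as the growth readout. Knockout chicken DT40 cells expressing human TDP1 were exposed to compounds without camptothecin for a minimum 48 hr at 37 °C.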
IL-1B inflam inh – inflammasome signaling inhibition, IL-1 beta readout; actives 4.7% (n = 360,000); activity change, % at 57.5 µM; THP-1 LPS/ATP IL-1B secretion, AlphaLISA, 16 h; hits give low values; in the data active means activity change below about -50%; inconclusive means mostly about -30% to -49%; further: on the % scale 0 is the no-effect control and ±100 the full control effect
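THP-1 cells pretreated 1 hr with compounds (up to 57.5 uM final), then stimulated with LPS (250 ng/mL final) plus ATP (1.25 mM final); secreted IL-1B measured by AlphaLISA after 16 hr, decreased signal indicating inhibition.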
Numbers without * were called inactive; i = inactive; ? = inconclusive; . = not tested or not shown; [ ] = another dose, or the depositor's remark. Rows were chosen to be rich in hits. Some 21% of all compounds tested hit in one or more screens of this group. Unless noted, the call rests on the fitted dose curve; in most records, active means well fitted inhibition curve with a large enough effect; inconclusive means small, poorly fitted or top-dose-only effect; inactive means flat fitted curve, though single readings scatter.

SMILES | D3 ag | ClpP mod | D3 antag | DT40 TDP1 CPT | TDP1 cell noCPT | IL-1B inflam inh
O=C(Nc1cccc(NC(=O)c2ccccc2Cl)c1)c1ccco1 | 3 | 0% | 2 | -27% | -13% | -2
Nc1nc(CN2CCOCC2)cs1 | 2 | 4% | -13 | ? | 29µM* | 10
CC12CN(S(=O)(=O)c3ccccc3)CC(C)(CN(S(=O)(=O)c3ccccc3)C1)C2 | -1 | -3% | 23 | 2.3µM* | ? | -2
COc1cc(CNC(=O)c2cnn(-c3ncc4c(n3)-c3ccccc3CC4)c2C)cc(OC)c1OC | . | . | . | -2%[9.04 µM] | -17% | .
O=S(=O)(c1ccc(OCC2CO2)cc1)c1ccc(OCC2CO2)cc1 (centres undefined) | 2 | -1% | ? | 1.8µM* | 2.1µM* | -29
COc1cc(C)ccc1NC(=O)Cc1csc(NC(=O)Nc2ccccc2OC)n1 | 7 | . | 56 | 23µM* | 23µM* | 3
COc1ccc(C(=O)Nc2ccc(N3CCN(Cc4ccccc4)CC3)cc2)cc1 | -7 | . | -10 | -14% | -17% | 24
COc1cccc(CNC(=O)C2CCN(c3nc4ccc(Cl)cc4[nH]3)CC2)c1 | 4 | -1% | . | 21µM* | ? | .
CCN(CC)CC(=O)Nc1ccc2c(c1)Nc1ccccc1CC2 | 4 | -1% | -14 | ? | 16µM* | -14
Cc1ccc(-c2cc3ccccc3nc2N)cc1 | 1 | 4% | 18 | 16µM* | 26µM* | 21
O=C1NC(=S)SC1=Cc1ccccc1Cl | 38* | . | 16 | -27% | ? | 5
O=C(COc1ccccc1-c1ccccc1)NCc1ccco1 | 9 | . | -5 | -31% | -26% | -51*
Cc1cccc(N(C)C(=O)C(Cc2ccccc2)NS(=O)(=O)c2cccc3nsnc23)c1 (centres undefined) | -11 | -1% | . | ? | ? | .
Cc1ccc(CNC(=O)c2ccc(-n3cccc3)cc2)cc1 | 19 | . | 1 | -13% | -11% | 27
COc1ccc(CNC(=O)COC(=O)c2cc(-c3ccc(Cl)s3)nc3ccccc23)cc1 | 7 | 25µM* | 19 | ? | ? | -2
CCOc1ccccc1NC(=O)c1cccc(S(=O)(=O)N(Cc2ccccc2)c2ccccc2OC)c1 | -4 | -6% | 12 | 21µM* | 16µM* | i
O=C(CN1CCN(C(=O)c2ccco2)CC1)Nc1ccc(F)cc1F | 5 | 0% | 3 | 0% | 16% | 32
Cc1ccc(CC(=O)CCc2ccccc2)cc1 | -8 | 1% | -23 | -14% | -9% | 1
Cc1ccc(NC(=O)C(C)SCc2nc3sc(C)c(C)c3c(=O)[nH]2)nc1 (centres undefined) | -15 | . | 0 | -4% | -12% | 1
CN1C(=O)C(C)(C)c2cc(S(=O)(=O)NCCc3ccc(Cl)cc3)ccc21 | -1 | 1% | 14 | 5% | -13% | 5
Clc1ccc2nc(-c3ccccc3)c(CN3CCOCC3)n2c1 | 0 | -23% | ? | ? | ? | -20
CCN(CCNC(=O)CCCn1nc(C)n2c(cc3sccc32)c1=O)c1ccccc1 | -3 | 0% | 12 | 15µM* | 23µM* | -3
Cn1cccc1C(=O)NC1CCCCCC1 | 0 | -2% | -2 | -9% | -21% | -2
Cc1ccc(C(=O)N2CCN(c3ccccc3)CC2)cc1C | 12 | 1% | 4 | -10% | -17% | -1
C=C1CC2(CC(c3ccccc3)OC(c3ccccc3)C2)OC1=O (centres undefined) | 1 | -1% | 0 | 1.8µM* | 2.6µM* | -115*
SMILES | D3 ag | ClpP mod | D3 antag | DT40 TDP1 CPT | TDP1 cell noCPT | IL-1B inflam inh
Cc1cccc(C(=O)NNC(=O)c2c(O)c3ccccc3n(C)c2=O)c1 | 30* | . | 58 | ? | 29µM* | -2
Cc1cc(S(=O)(=O)N2CCCCC2CCNC(=O)C(=O)NCC2CCCO2)ccc1F (centres undefined) | 6 | -1% | 60 | -6% | ? | -3
CCOc1ccc(C(=O)NCC(=O)Nc2ccc(N3CCOCC3)cc2)cc1OCC | -20 | -1% | -26 | -28% | -3% | -7
Cc1cccc(NS(=O)(=O)c2ccc(NC(=O)N3CCCC3)cc2)c1 | -12 | 0% | . | -11% | -10% | .
O=C(c1ccc(CS(=O)c2cccc(Cl)c2)o1)N1CCCCCC1 (centres undefined) | 22 | . | 18 | -8% | 23µM* | 2
Cc1cc(C)cc(-n2ccnc2SCC(=O)Nc2ccc3c(c2)OCO3)c1 | -11 | -4% | . | ? | 21µM* | .
Cc1cc2nc(-c3ccc(OCc4ccccc4F)cc3)cc(C(F)(F)F)n2n1 | 4 | -7% | . | ? | ? | .
CC1CCN(C2=NC(=O)/C(=C/c3cn(-c4ccccc4)nc3-c3cccc(S(=O)(=O)N(C)C)c3)S2)CC1 | 1 | -29% | -23 | 7.3µM* | 6.5µM* | -30
COc1ccc(N2CCN(C(=O)COC(=O)CNC(=O)c3ccc(C)cc3)CC2)cc1 | 1 | 1% | 19 | -17% | -12% | 7
O=C(COC(=O)c1ccc(S(=O)(=O)N2CCCCC2)cc1)NCc1ccccc1 | 0 | 0% | 1 | -6% | -25% | 8
CCC(C)[C@H](NC(=O)N1CC(=O)Nc2ccccc21)C(=O)N1CCC[C@H]1C(=O)O (some centres undefined) | -32 | -3% | 0 | -10% | -7% | -10

Screens: PubChem BioAssay, National Center for Advancing Translational Sciences (NCATS)
